# High-throughput results from PubChem BioAssay.
# This is a sample that favours compounds with a hit; in the whole collection about 1.3% have one here.
# CR mimetic SO – reduction of superoxide in aged yeast, primary screen, HTS; superoxide response (% of plate mean), % at 10 µM; S. cerevisiae aged cells, superoxide DHE fluorescence; active compounds read low; 0.18% of 330,000 active;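 active = superoxide response under a set limit, about three screen SD below normal, cut at about 65% in these data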;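 note: yeast aged for seven days with compound at 30 °C before DHE staining; 100% = average MFI of all compound-treated wells on the plate with controls excluded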
# OPRM1-OPRD1 inv – inverse agonists of MOR-DOR heterodimerization, primary screen, cell-based, luminescence. Mu-type opioid receptor (Homo sapiens) + Delta-type opioid receptor (Homo sapiens), …. AID 504357, 2011. cell-based MOR-DOR heterodimer luminescence, inverse agonism. inhibition, % at 9.3 µM. 0.21% of 340,000 active; in the data active = inhibition above about 22%, passing the limit was not always enough;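 note: 0% = cells with DMSO and 100% = wells without cells with DMSO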
# OPRM1-OPRD1 ag – agonists of OPRM1-OPRD1 heterodimerization, primary screen, cell-based, luminescence; Mu-type opioid receptor (Homo sapiens) + Delta-type opioid receptor (Homo sapiens), …; 0.3% of 340,000 active; activation, % at 9.3 µM; cells; in the data active = activation above about 18%;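 note: 0% = vehicle-treated cells and 100% = reference agonist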
# HTR5A inv ag – HTR5A inverse agonists in luminescence cell assay, primary screen, counter-screen for OPRM1-OPRD1 heterodimer inverse agonist project, full-deck HTS; HTR5A cell line, inverse agonism; 5-hydroxytryptamine receptor 5A (Homo sapiens), P47898; 0.083% of 340,000 active; inhibition, % at 9.3 µM; AID 504634, 2011; in the data active = inhibition mostly above about 23%, no sharp cut-off; inactive = mostly below about 18%;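 note: 0% = cells with DMSO and 100% = no-cell wells with DMSO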
# Target sequence (P47898 whole entry, looked up): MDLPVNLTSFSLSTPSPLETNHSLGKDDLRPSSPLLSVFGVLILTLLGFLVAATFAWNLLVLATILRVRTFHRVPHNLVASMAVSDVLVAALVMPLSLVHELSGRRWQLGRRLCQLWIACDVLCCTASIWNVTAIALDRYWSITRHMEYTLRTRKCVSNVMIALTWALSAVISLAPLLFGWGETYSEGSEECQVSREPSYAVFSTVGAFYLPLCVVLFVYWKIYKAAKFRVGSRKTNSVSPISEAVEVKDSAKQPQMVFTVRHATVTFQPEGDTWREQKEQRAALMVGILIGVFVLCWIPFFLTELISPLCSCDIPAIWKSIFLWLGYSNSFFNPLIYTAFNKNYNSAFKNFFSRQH
# HTR5A ag ctr – HTR5A agonists in luminescence cell assay, primary screen, counter-screen for OPRM1-OPRD1 heterodimer agonist project, full-deck HTS. cell-based. activation, % at 9.3 µM. 5-hydroxytryptamine receptor 5A (Homo sapiens), P47898. AID 504692, 2011. 0.61% of 340,000 active; in the data active = activation mostly above about 9.5%, no sharp cut-off; inactive = mostly below about 7.6%;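 note: 0% = cells with vehicle only and 100% = reference agonist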
# PvdQ acylase – P. aeruginosa PvdQ acylase inhibitors, primary screen, biochemical, fluorescence, plate reader and imaging, single point. PvdQ acylase [Pseudomonas aeruginosa LESB58]. purified PvdQ acylase. inhibition, % at 10 µM. 0.063% of 340,000 active. AID 488965, 2010; in the data active = inhibition above about 30%, passing the limit was not always enough;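 note: 0% = vehicle neutral wells and 100% = reference inhibitor wells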
# Superoxide pick – superoxide lowering in aged yeast cells, confirmation, cherry picked compounds; shares compounds with CR mimetic SO; S. cerevisiae aging, superoxide DHE fluorescence; active compounds read low; superoxide response (% of plate), % at 10 µM; 1% of 850 active; AID 434994, 2010;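 active = superoxide signal below 65% of the plate average of sample wells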;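 note: cells aged with compound for 7 days at 30 degrees C before staining; 100% equals mean DHE fluorescence of all compound wells on the plate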
# DHE fluor count – DHE quenching or ROS scavenging interference in aged yeast, artefact control for yeast caloric restriction mimetic project, S. cerevisiae BY4741, flow cytometry; 850 tested, under 10 active; shares compounds with CR mimetic SO; DHE fluorescence; active compounds read low; AID 435000, 2010; fluorescence response, % at 10 µM;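 active = fluorescence response below 15%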;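 note: percent of the mean fluorescence averaged over all compound wells on the plate; lower means stronger quenching of DHE signal or ROS scavenging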
# Starred values were filed as active, the others as inactive; / = no result shown.
SMILES,CR mimetic SO,OPRM1-OPRD1 inv,OPRM1-OPRD1 ag,HTR5A inv ag,HTR5A ag ctr,PvdQ acylase,Superoxide pick,DHE fluor count
Cc1ccc(S(=O)(=O)N2CC(O)CC2C(=O)O)cc1 (stereo unspecified),92.4,18.8,-4.0,0.2,-0.1,-18.0,110.2,109.1
Cc1ccc(NC(=O)NCCCN2CCCC2=O)cc1C,99.8,6.2,-0.9,-4.4,2.9,1.6,/,/
O=C1C=C(c2ccc3c(c2)oc2ccccc23)C[C@@H](c2ccc(Cl)cc2)C1,102.3,-3.6,0.8,-13.8,1.8,-7.4,/,/
CN(C)c1ccc(NC(=O)c2cccc(C(=O)Nc3ccc(N(C)C)cc3)n2)cc1,64.5*,-24.6,3.6,18.9,0.0,24.7,113.3,99.6
Cc1ccc2nc(-c3ccc(O)cc3)oc2c1,96.0,3.4,-0.7,-0.5,0.1,31.8*,/,/
Cc1cccc(N(Cc2ccccc2)C(=O)CCl)c1,/,-367.7,66.7*,-180.5,65.2*,-7.5,/,/
CCOC(=O)/C(C#N)=C/c1c(N2CCN(Cc3ccc4c(c3)OCO4)CC2)nc2c(C)cccn2c1=O,107.6,/,/,/,/,15.5,/,/
COc1cccc(CN(C)CC(=O)NCc2ccc(F)cc2)c1OC,38.8*,1.5,-0.3,-1.9,0.5,0.0,106.5,87.5
CSc1ccc(CN(C)CC(=O)NCCc2ccccc2)cc1,103.1,3.3,-0.5,-18.0,4.4,-8.4,/,/
CC(=O)NCCc1nc(-c2ccc(Cl)cc2)no1,107.7,2.8,-0.5,-9.2,0.3,-12.5,/,/
CCOC(=O)c1nn(-c2ccc(F)cc2)c(=O)cc1OCC(=O)N1CCN(c2ccccc2)CC1,93.2,-8.3,1.3,-3.1,-5.4,-9.7,/,/
CC(=O)OC1CCC2(C)C3CCC4(C)C(C(C)=O)CCC4C3CC3OC32C1 (stereo unspecified),/,15.3,-2.9,-1.3,0.4,-6.2,/,/
CN(C)S(=O)(=O)c1ccc(C(=O)OCn2nnc3ccccc3c2=O)cc1,65.2*,-2.6,0.4,-4.0,1.2,-15.0,103.2,90.7
CCO[C@@H]1OC(C(=O)N2CCN(Cc3ccccc3)CC2)=C[C@H](c2ccc(C(F)(F)F)cc2)[C@H]1CCCO,112.0,-21.4,3.9,9.0,-3.5,-1.1,/,/
C=C(C)CSc1cc(C)nc2c(-c3ccccc3)c(C)nn12,86.2,9.9,-1.9,6.1,-4.9,-19.0,/,/
O=C(CN1CCN(c2ccccn2)CC1)Nc1ccccc1Br,94.3,6.9,-1.5,-3.5,1.0,2.7,108.4,98.6
COc1ccc(C)cc1S(=O)(=O)Nc1ccc(F)cc1,111.4,7.8,-1.4,-4.8,0.1,1.8,114.5,96.2
CCCCN(Cc1ccco1)C(=O)c1cc2c(=O)[nH]c3ccc(C)cc3c2s1,109.4,-108.2,19.7*,-46.6,15.9*,-13.6,/,/
C=CCNC(=O)c1onc(CSc2ccc(F)c(F)c2)c1C(=O)NCC=C,98.3,-17.9,3.1,-5.8,13.2*,3.1,/,/
CCOc1cc(/C=C2\SC(=O)N(c3ccc(O)cc3)C2=O)ccc1O,103.7,-7.7,1.5,26.1,-1.5,-2.9,/,/
CCCCN(C(=O)C1CC(=O)N(Cc2ccc(C)cc2)C1)c1c(N)n(CCCC)c(=O)[nH]c1=O (stereo unspecified),100.8,7.4,-1.1,-0.7,0.2,-6.0,/,/
CCOc1cc(C(=O)OCC(=O)Nc2ccc(SC(F)F)cc2)cc(OCC)c1OCC,39.4*,-20.7,3.9,12.5,3.6,-13.2,105.1,101.7
CCn1c2ccc(/C(C)=N\O)cc2c2cc(/C(C)=N\O)ccc21,91.4,5.8,-1.4,5.1,4.1,-16.1,111.8,80.7
CCC(=O)Nc1nc2ccccc2n1Cc1ccccc1Cl,91.4,0.0,0.0,-6.6,1.0,-1.3,/,/
COc1ccc([N+](=O)[O-])c(OC)c1C(=O)NC(=O)Nc1nc(C)nc(C)n1,95.2,15.4,-2.2,-10.1,2.7,-11.1,/,/
SMILES,CR mimetic SO,OPRM1-OPRD1 inv,OPRM1-OPRD1 ag,HTR5A inv ag,HTR5A ag ctr,PvdQ acylase,Superoxide pick,DHE fluor count
O=C(C(=O)N1CCCCC1)c1c(-c2ccccc2)[nH]c2ccccc12,104.6,7.3,-1.6,-5.5,1.6,4.7,/,/
O=C(CNC(=O)c1cccc(-n2cnnn2)c1)Nc1ccc(F)c(F)c1,104.6,11.2,-2.8,12.4,-2.6,-7.2,/,/
COc1ccccc1C(=O)NCCC(=O)N1CC(C)OC(C)C1 (stereo unspecified),/,15.3,-2.9,-8.5,3.1,-9.5,/,/
Cc1ccc(S(=O)c2snnc2C)cc1 (stereo unspecified),96.9,16.4,-3.6,0.2,-0.1,6.2,/,/
Cc1ccc(C(NC(=O)Nc2ccccn2)C(Cl)(Cl)Cl)cc1F (stereo unspecified),88.5,-51.4,6.2,-15.7,12.2*,-3.2,/,/
C/C(=N\NC(=O)c1nnn(-c2nonc2N)c1CN(C)c1ccccc1)c1cccs1,91.9,-22.7,4.2,-8.4,9.6,-4.1,/,/
Cc1cc(C)c(-c2c(O)c3c(n(C)c2=O)CC(C)(C)CC3=O)c(C)c1,106.2,4.0,-0.7,6.4,-2.4,2.3,/,/
O=C(c1ccccc1)N1CCN(c2ncccn2)CC1,97.0,1.0,-0.2,-14.7,4.0,-3.9,/,/
CCSc1ncc(Cl)c(C(=O)Nc2ccccc2)n1,99.8,5.3,-0.9,17.0,-6.4,-18.4,107.5,89.8
CCN=c1sc(C(=O)OC)cc(=O)n1CC,104.6,5.3,-0.9,0.1,10.5*,1.1,/,/
Cc1ccc(C)c(NS(=O)(=O)c2ccccc2C)c1,103.2,4.3,-0.8,-9.1,2.5,3.3,91.4,93.4
O=C1C(c2ccccc2)=[N+]([O-])c2ccccc21,57.4*,-58.3,12.7,4.6,0.5,2.7,80.6,94.9
COc1ccc(-n2nnnc2SCC(=O)c2cccc(OC)c2)cc1,89.7,1.0,-0.2,14.0,-1.2,-7.1,/,/
Cc1c(OCC(=O)N(C)c2ccccc2)ccc2c3c(c(=O)oc12)CCC3,104.0,-3.8,0.5,5.8,0.9,-2.4,/,/
CCOc1ccccc1N(C)C(=O)c1sc2ncn(CC(=O)N3CCCCC3C)c(=O)c2c1C (stereo unspecified),101.6,1.9,-0.3,-6.9,11.5,-6.3,/,/
COc1ccccc1NC(=O)CN1CCN(CC(=O)Nc2cc(C)ccc2OC)CC1,/,14.4,-3.0,-12.4,3.4,-14.0,/,/
CCCCSc1ccc(NC(=O)c2cccnc2)cc1,83.5,-2.3,0.4,-11.7,11.9*,-4.6,/,/
